Consider 17 compounds from PubChem BioAssay (EPA / NIEHS).

The target in test [1] is Cellular tumor antigen p53 (Homo sapiens) (UniProt P04637). In words: TOX21_p53_BLA_p3_ratio: Tox21 HCT-116 p53 Agonism Beta-lactamase Assay, Ratio, Phase 3 (AID 2283596). In short, it runs like this: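 Cells were seeded at 4000/well, rested 5 h at 37C, then dosed with DMSO compound solutions (217-fold dilution) for 16 h. CCF4-AM substrate was loaded for 2 h at room temperature, and the 460/530 nm emission ratio was fitted for gain of signal versus DMSO.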
Sequence of Cellular tumor antigen p53 (Homo sapiens) (P04637 whole entry, looked up): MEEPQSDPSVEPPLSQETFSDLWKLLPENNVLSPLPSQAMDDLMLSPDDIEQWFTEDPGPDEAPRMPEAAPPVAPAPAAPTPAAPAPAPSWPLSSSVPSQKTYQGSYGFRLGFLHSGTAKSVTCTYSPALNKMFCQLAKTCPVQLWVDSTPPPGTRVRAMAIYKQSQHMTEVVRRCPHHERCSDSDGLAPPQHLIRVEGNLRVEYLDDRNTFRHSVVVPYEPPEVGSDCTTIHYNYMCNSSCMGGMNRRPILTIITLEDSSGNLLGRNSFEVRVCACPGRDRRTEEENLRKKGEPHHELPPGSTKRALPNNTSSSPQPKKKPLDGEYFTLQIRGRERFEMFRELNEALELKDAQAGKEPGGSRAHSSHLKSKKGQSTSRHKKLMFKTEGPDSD

Test [2] has the same target. Nature of the test: TOX21_p53_BLA_p5_ratio: Tox21 HCT-116 p53 Agonism Beta-lactamase Assay, Ratio, Phase 5 (AID 2283599). In short, it runs like this:
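HCT-116 cells carrying a p53-inducible beta-lactamase reporter were seeded at 4000 cells/well and dosed after 5 h with compound in DMSO (217-fold dilution). After 16 h at 37C, CCF4-AM substrate was added for 2 h, and the 460/530 nm emission ratio was scored as gain-of-signal versus DMSO.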

For test [3] the target is unchanged. Nature of the test: TOX21_p53_BLA_p4_ratio: Tox21 HCT-116 p53 Agonism Beta-lactamase Assay, Ratio, Phase 4 (AID 2283601). In short, it runs like this:
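HCT116 cells carrying an inducible beta-lactamase reporter were plated at 4000 cells/well, rested 5 h, then exposed to compounds in DMSO (217-fold dilution) for 16 h at 37C. CCF4-AM substrate was loaded 2 h at room temperature; 460/530 nm emission ratio scored gain-of-signal versus DMSO.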

A short description of test [4]: TOX21_p53_BLA_p4_viability: Viability Assessment in the Tox21 HCT-116 p53 Agonism Beta-lactamase Assay, Phase 4 (AID 2283597).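 Note: hits lower the luminescence signal meaning cytotoxicity.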 In short, it runs like this: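 4000 HCT116 cells per well; 5 h attachment; compounds from DMSO, 217-fold dilution; 16 h at 37C. Then CCF4-AM, 2 h RT, followed by CellTiter-Glo, 30 min RT, luminescence. Decrease = cytotoxicity.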
Test [5] can be described thus: TOX21_p53_BLA_p5_viability: Viability Assessment in the Tox21 HCT-116 p53 Agonism Beta-lactamase Assay, Phase 5 (AID 2283600). In short, it runs like this: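 Decreased CellTiter-Glo luminescence denotes lost viability. Exposure: 16 h at 37C, 5% CO2, with compounds from DMSO stocks diluted 217-fold in wells of 4000 cells.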
Test [6] can be described thus: TOX21_TRB_BLA_Antagonist_Followup_viability: Viability Assessment in the Tox21 Thyroid Hormone Receptor beta Antagonism Beta-lactamase (BLA) Follow-Up Assay (AID 2283961). In short, it runs like this:
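HEK293T cells with GAL4-human TRβ LBD and UAS-bla reporter, 3,000 cells/well in 2% charcoal-stripped FBS medium; 11-point concentrations in triplicate, 18 h at 37C. Viability from ATP by CellTiter-Glo luminescence, 30 min RT, same plates.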

Test [7] in a line: TOX21_p53_BLA_p3_viability: Viability Assessment in the Tox21 HCT-116 p53 Agonism Beta-lactamase Assay, Phase 3 (AID 2283593).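 Note: cells exposed to compound for 16 h before reading.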 In short, it runs like this:
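HCT-116 cells (4000/well) rested 5 h at 37C, then got DMSO compounds by pin tool (217-fold dilution) for 16 h at 37C, 5% CO2. After the bla read, CellTiter-Glo was added and luminescence read at 30 min, room temperature.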

The nature of test [8]: CCTE_Harrill_HTTr_Viability_MCF7: CCTE's 6-hour Cell Viability Assessment for the High-Throughput Transcriptomics (HTTr) Platform, in MCF-7 cells cultured in DMEM + 10% fetal bovine serum, Harrill Lab (AID 2284010; active = hit-call score of the fitted dose curve at least 0.9, where 1 is the maximum; inactive = score below 0.9). The procedure, abridged: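 Eight-point concentration series, six-hour exposure. Propidium iodide exclusion imaged to assess membrane integrity as a cytotoxicity readout; bidirectional fitting was done with DMSO as negative control and activity baseline.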

Test [9] is described as follows: CCTE_Harrill_HTTr_CellCount_MCF7: CCTE's Cell Proliferation Assessment for the High-Throughput Transcriptomics (HTTr) Platform, Harrill Lab (AID 2284012).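 Note: count of Hoechst-stained nuclei per well by high-content imaging in MCF-7 cells; cells exposed to compound for six hours; intended direction is loss of nuclei count meaning fewer cells.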 The procedure, abridged:
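For this full-screen endpoint, MCF-7 cultures received eight compound dilutions for six hours. Well nuclei counts from Hoechst imaging were analyzed relative to DMSO.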

Test [10] can be described thus: ATG_M_32_XSP2: Attagene TRANS-FACTORIAL Multi-Species (XSP2) HepG2 Assay for M19 Transcription Factor (Internal Marker) (AID 2283826). In short, it runs like this:
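HepG2 cells transiently transfected with GAL4-UAS reporter units; XSP2 panel included 3 nM 6-alpha-fluorotestosterone and 1.5 nM norgestrel for androgen receptor stimulation. Reporter mRNA read 24 h post-dosing by RT-PCR/capillary electrophoresis; fitted upward versus DMSO.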

Where “and” joins values, the source holds several entries; their conditions need not be identical. Identical values can stand only once. Results filed as inconclusive are left out. More than one record can exist for a structure, and the calls need not agree. Calls of active or inactive are those of the source. Rule for the calls, unless noted: active = hit-call score of the fitted dose curve at least 0.9, where 1 is the maximum; inconclusive = response in the unintended direction; inactive = score below 0.9.

In the case of `CCCC[n+]1cccc(C)c1`, the result in [1], in test [2] and in test [3] was inactive.
On to `CCN[C@@H](C)Cc1ccccc1`, for which the compound was classed as inactive in test [4].
With `O=c1[nH]c2ccccc2n1CCCN1CCC(n2c(=O)[nH]c3cc(Cl)ccc32)CC1`, the outcome in test [1] and in [5] was inactive.
For `CC(=O)[C@@]1(O)CC[C@H]2[C@@H]3CCC4=CC(=O)CC[C@]4(C)C3(F)[C@@H](O)C[C@@]21C` (stereo partly drawn), the call in test [4] and in test [5] was inactive.
For `CC1(C)S[C@@H]2[C@H](N)C(=O)N2[C@H]1C(=O)O`, the call in test [4], in test [2], in test [5] and in test [3] was inactive.
Consider `CCCCCCCCCCn1cc[n+](C)c1`, for which the AC50 in test [2] was 15.5 µM (active); in [3] it was 45.6 µM (active) and 21.5 µM (active) and 46 µM (active); in test [6], 7.88 µM (active). Further, the result in test [2] and in test [3] was inactive.
For `CCOc1cc(OP(=S)(OC)OC)nc(CC)n1`, the outcome in [1] and in test [3] was inactive.
Turning to `COP(N)(=S)Oc1ccccc1C(=O)OC(C)C` (stereo not drawn), the outcome in test [1], in test [4], in test [2] and in [3] was inactive.
Regarding `CC1CC(CC2CCC(N)C(C)C2)CCC1N` (stereo not drawn), the outcome in test [7], in [4] and in test [5] was inactive.
Regarding `COc1ccc2[nH]cc(CCN(C(C)C)C(C)C)c2c1`, the outcome in test [2] was inactive.
Turning to `CC(Cc1ccc2c(c1)OCO2)NO` (stereo not drawn), the call in test [7], in test [2] and in test [3] was inactive.
On to `CCCCCCCCCC(=O)O[C@H]1CC[C@H]2[C@@H]3CCC4=CC(=O)CC[C@@H]4[C@H]3CC[C@]12C`, for which the outcome in [1] and in [3] was inactive.
On to `CC(N)=S`, for which the call in [7], in [5], in test [3], in test [8] and in test [9] was inactive.
On to `NC1CCC(CC2CCC(N)CC2)CC1` (stereo not drawn), for which the result in test [2] was inactive.
Regarding `CCN(CC)C(=O)N[C@@H]1C=C2c3cccc4[nH]cc(c34)C[C@@H]2N(C)C1`, the result in test [1], in test [2] and in test [5] was inactive.
In the case of `O=P(OC(CCl)CCl)(OC(CCl)CCl)OC(CCl)CCl`, the compound was classed as inactive in test [10].
As to `CC(C)(C)NC(=O)[C@H]1CC[C@H]2[C@@H]3CC[C@H]4NC(=O)C=C[C@]4(C)[C@H]3CC[C@]12C`, the call in test [10] was inactive.

What is called AC50 is the midpoint of the concentration-response curve, whichever way the signal moves.
